From PubChem BioAssay (Tox21)
Inconclusive results are not listed. Active and inactive are the calls of the source. The call rests on the fitted dose curve; in most records, active means well fitted cell-killing curve with a large enough effect in the repeat runs; inconclusive means weak or mixed curves, or effect the other way; inactive means flat fitted curve, though single readings scatter.

Assay: qHTS assay to identify small molecule antagonists of the androgen receptor (AR) signaling pathway using the MDA cell line - cell viability counter screen (AID 743041; further: nearly all actives have a fitted effect of over 45% in size)
Conditions: MDA-kb2 viability, CellTiter-Fluor, 16 h, cells co-treated with R1881 androgen agonist; series mostly up to 70.3 µM; viability change, negative = cytotoxic: at the top concentration
Description: National Center for Advancing Translational Sciences [NCATS]
NIH Chemical Genomics Center [NCGC]
U.S. Environmental Protection Agency [EPA]
National Institutes of Environmental Health Sciences [NIEHS]
National Toxicology Program [NTP]
U.S. Food and Drug Administration [FDA]
Androgen receptor (AR), a nuclear hormone receptor, plays a critical role in AR-dependent prostate cancer and other androgen related diseases. Endocrine disrupting chemicals (EDCs) and their interactions with steroid hormone receptors like AR may cause disruption of normal endocrine function as well as interfere with metabolic homeostasis, reproduction, developmental and behavioral functions. To identify the compounds that inhibit AR signaling, MDA-kb2 AR-luc cell line (from ATCC, deposited by Wilson et al.) was used to screen the Tox21 10K compound library. MDA-kb2 AR-luc cell line is human breast carcinoma cell line that was stably transfected with a luciferase reporter gene under control of the MMTV promoter containing response elements for both androgen receptor (AR) and glucocorticoid receptor (GR). The cytotoxicity of the Tox21 compound library against the MDA-kb2 AR-luc cell line was tested in parallel by measuring the cell viability using CellTiter-Fluor assay (Promega, Madison, WI) in the same wells.
Tox21 Assay Protocol Summary:
MDA-kb2 AR-luc cells were dispensed at 3,000 cells/4 uL/well of culture medium into white wall/solid-bottom 1536-well plates using a Multidrop Combi (ThermoFisher Scientific, Waltham, MA) dispenser. After the assay plates were incubated at a 37C and 0% CO2 for 5 hr, 23 nL of compounds dissolved in DMSO, positive controls or DMSO only was transferred to the assay plate by a Pintool station (Kalypsys, San Diego, CA), followed by addition of 1 uL of agonist (R1881) in culture medium using a Bioraptr Flying Reagent Dispenser (FRD) workstation (Beckman Coulter, Indianapolis, IN, USA). The plates were incubated at a 37C and 0% CO2 for 16 h. After 15.5 h incubation, 1uL of CellTiter-Fluor reagent (Promega) was added using a Bioraptr FRD to each plate for measuring cytotoxicity. The fluorescence intensity was quantified on a ViewLux plate reader (PerkinElmer, Shelton, CT) following 30 min incubation at 37C and 0% CO2.
On the % scale 0 is the no-effect control and ±100 the full control effect.

Structure (SMILES)	viability change, negative = cytotoxic
NC(=O)C(Cl)(Cl)Cl	-1.11% [at 95 µM] (inactive)
CCOP(=S)(OCC)SCSCC	-0.179% (inactive)
CC(C)(CCl)C(=O)Cl	4.76% (inactive)
CCCCCCCCCCOC(=O)c1ccccc1C(=O)OCCCCCCCCCC	3.56% (inactive)
CC(C)N(CCC(C(N)=O)(c1ccccc1)c1ccccn1)C(C)C (stereo not given)	10.7% (inactive)
O=S(=O)(Cl)c1ccccc1	6.56% [at 95 µM] (inactive)
C=CCC1([C@H](C)CCC)C(=O)NC(=O)NC1=O	2.99% (inactive)
CNP(=O)(OC)Oc1ccc(C(C)(C)C)cc1Cl (stereo not given)	-0.292% (inactive)
NNC(=O)c1cccnc1	-0.187% [at 95 µM] (inactive)
CCOP(=O)(OCC)Oc1ccc([N+](=O)[O-])cc1	-10.6% [at 95 µM] (inactive)
S=C=NCc1ccccc1	-1.47% [at 95 µM] (inactive)
c1ccoc1	6.7% (inactive)
O=C(N[C@H](c1ccccc1)[C@@H]1CN2CCC1CC2)c1c(Cl)ccc(C(F)(F)F)c1Cl	-4.4% [at 95 µM] (inactive)
CC[C@H]1C[C@H]2[C@@H]3CCC4=CC(=O)CC[C@@H]4[C@H]3CC[C@]2(C)[C@H]1O	20.9% (inactive)
CCOP(=O)(OCC)SCCSCC	-0.568% (inactive)
ClP(Cl)(Cl)(Cl)Cl	7.73% [at 95 µM] (inactive)
N#C/C(N)=C(/N)C#N	3.06% (inactive)
COC(=O)C(C)N(C(=O)Cc1ccccc1)c1c(C)cccc1C (stereo not given)	8.51% (inactive)
CCOc1ccc(C(C)(C)COCc2cccc(Oc3ccccc3)c2)cc1	10.9% (inactive)
C=CC(=O)OC	-0.21% [at 95 µM] (inactive)

Structure (SMILES)	viability change, negative = cytotoxic
CN1[C@@H]2CC[C@H]1CC(OC(=O)c1cc(Cl)cc(Cl)c1)C2 (stereo not given in full)	3.83% (inactive)
COC(=O)c1cncn1C(C)c1ccccc1 (stereo not given)	4.02% (inactive)
CCc1ccc(C(=O)NN(C(=O)c2cc(C)cc(C)c2)C(C)(C)C)cc1	16.1% (inactive)
C=CC(=O)OCC(C)C	10.8% (inactive)
CCN(C)N=O	7.44% (inactive)
C=CC(C)=O	9.24% (inactive)
CC/C(=N\OC/C=C/Cl)C1=C(O)CC(C2CCOCC2)CC1=O (stereo not given)	1.98% (inactive)
O=S1OC[C@@H]2[C@H](CO1)[C@]1(Cl)C(Cl)=C(Cl)[C@@]2(Cl)C1(Cl)Cl (stereo not given in full)	-7.15% (inactive)
ClCCCCBr	-10.5% [at 95 µM] (inactive)
Clc1ccc(C2(Cn3cncn3)CC(Br)CO2)c(Cl)c1 (stereo not given)	-0.937% (inactive)
CC(Cl)C(C)Cl (stereo not given)	-1.41% (inactive)
ClCc1ccccc1	1.31% (inactive)
CCC(Cl)CCl (stereo not given)	0.419% [at 95 µM] (inactive)
C/C=C/C=O	-3.89% (inactive)
Cc1ccccc1C(=O)Nc1cccc(OC(C)C)c1	-17.5% (inactive)
CO/C=C(/C(=O)OC)c1ccccc1COc1cccc(C(F)(F)F)n1	4.07% (inactive)
COc1c(C(C)(C)C)cc([N+](=O)[O-])c(C)c1[N+](=O)[O-]	0.909% (inactive)
O=C1c2ccccc2C(=O)C1C(=O)C(c1ccccc1)c1ccccc1	-5.76% (inactive)
CCCCN(N=O)C(=N)N[N+](=O)[O-]	2.17% [at 95 µM] (inactive)
Cl/C=C\Cl	-0.186% (inactive)
